The values below come from PubChem BioAssay (NCI).

Experiment [1] can be described thus: NCI Yeast Anticancer Drug Screen. Data for the rad50 strain (AID 155).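 Further: 0% = growth of vehicle-only cultures of the same strain.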 Particulars: S. cerevisiae rad50 strain growth inhibition, stronger effect = higher value. Summed up:
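Relative growth inhibition (compound vs vehicle) was measured in yeast with a defined repair-gene alteration.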

Experiment [2] in a line: NCI Yeast Anticancer Drug Screen. Data for the mec2-1 strain (AID 157). The note with it: S. cerevisiae mec2-1 strain, stronger effect = higher value. Summed up:
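Cells of the genetically defined mec2-1 yeast strain are incubated with test compound. Inhibition of growth is calculated against vehicle-treated controls.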

The nature of experiment [3]: NCI Yeast Anticancer Drug Screen. Data for the sgs1 mgt1 strain (AID 161).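 Further: 0% = growth of cultures given vehicle only.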 Particulars: S. cerevisiae sgs1 mgt1 strain, stronger effect = higher value. The method, boiled down: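 Genetically altered yeast, compound exposure, growth inhibition relative to vehicle.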
The nature of experiment [4]: NCI Yeast Anticancer Drug Screen. Data for the cln2 rad14 strain (AID 165).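 Further: 0% = growth equal to vehicle treated cultures.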 The note with it: S. cerevisiae cln2 rad14 strain, stronger effect = higher value. Summed up:
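The screen exposed genetically defined yeast (cln2 rad14) to test compounds and scored growth inhibition relative to vehicle-treated controls.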

Experiment [5] in a line: NCI Yeast Anticancer Drug Screen. Data for the bub3 strain (AID 167). The note with it: S. cerevisiae bub3 mutant strain, stronger effect = higher value. Summed up:
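Screening used yeast with an engineered genetic alteration affecting cell cycle control. Compound-exposed cultures were compared with vehicle cultures, and reduced growth was taken as inhibition.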

Experiment [6] is described as follows: NCI Yeast Anticancer Drug Screen. Data for the mlh1 rad18 strain (AID 175). Particulars: S. cerevisiae mlh1 rad18 strain growth inhibition, stronger effect = higher value. The method, boiled down:
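Compound-treated yeast growth, normalised to vehicle controls. Strain bears defined DNA repair mutations.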

[7] abbreviates: at 5.0 µM (retest, dose inferred, filed as 0.5).
[8] abbreviates: at 50.0 µM (retest, dose inferred, filed as 5.0).

SMILES strings stand for the structures. Values joined by “and” are separate entries in the source; they are usually repeats but may differ in a detail not shown here. Identical values can stand only once. This is part of a sample that, as a whole, favours compounds with a hit. Of some 79,000 tested, about 15% had one in any assay. More than one record can exist for a structure, and the calls need not agree. Active and inactive are the calls of the source. No stated cut-off is given here; in the data, active means growth inhibition above about 70%; inactive means the rest.

Consider `CC(=O)Nc1c(Cl)c(Cl)c2c(c1Cl)Cc1cc(Cl)ccc1-2`, for which the growth inhibition in experiment [1] (setting [7]) was 99% (active); in experiment [1] (setting [8]) it was 99% (active); in experiment [1] (at 50.0 µM), 98.2% (active); in experiment [2] (setting [7]) it was 99% (active); in experiment [2] (setting [8]) it was 99% (active); in experiment [2] (at 50.0 µM) it was 98% (active). The growth inhibition in experiment [3] (setting [7]) was 99% (active); in experiment [3] (setting [8]), 49% (inactive); in experiment [3] (at 50.0 µM), 96.1% (active); in experiment [4] (setting [7]), 97% (active); in experiment [4] (setting [8]), 99% (active); in experiment [4] (at 50.0 µM), 95.5% (active). The growth inhibition in experiment [5] (setting [7]) was 99% (active); in experiment [5] (setting [8]) it was 99% (active); in experiment [5] (at 50.0 µM) it was 98.3% (active); in experiment [6] (setting [7]), 99% (active); in experiment [6] (setting [8]) it was 99% (active); in experiment [6] (at 50.0 µM) it was 98.5% (active).

`Fc1ccc(NC(=S)SCc2ccc3c(c2)OCO3)cc1`: the growth inhibition in experiment [1] (setting [7]) is 3% (inactive); in experiment [1] (setting [8]), 98% (active); in experiment [1] (at 50.0 µM) it was 99% (active); in experiment [2] (setting [7]), 1% (inactive); in experiment [2] (setting [8]), 99% (active); in experiment [2] (at 50.0 µM), 98.5% (active). Further, the growth inhibition in experiment [3] (setting [7]) is 3% (inactive); in experiment [3] (setting [8]) it was 99% (active); in experiment [3] (at 50.0 µM) it was 99.5% (active); in experiment [4] (setting [7]) it was -13% (inactive); in experiment [4] (setting [8]) it was 95% (active); in experiment [4] (at 50.0 µM), 98.5% (active). Also, the growth inhibition is -8% (inactive) in experiment [5] (setting [7]); 97% (active) in experiment [5] (setting [8]); 98.9% (active) in experiment [5] (at 50.0 µM); -4% (inactive) in experiment [6] (setting [7]); 95% (active) in experiment [6] (setting [8]); 99.3% (active) in experiment [6] (at 50.0 µM).

For the compound `Cc1ccccc1N=Nc1ccc(N=Nc2ccc(N)nc2N)c(C)c1`, the growth inhibition was 2% (inactive) in experiment [1] (setting [7]); -23% (inactive) in experiment [1] (setting [8]); 31.2% (inactive) in experiment [1] (at 50.0 µM); -19% (inactive) in experiment [2] (setting [7]); 17% (inactive) in experiment [2] (setting [8]); 62.1% (inactive) in experiment [2] (at 50.0 µM). Besides, the growth inhibition in experiment [3] (setting [7]) is -1% (inactive); in experiment [3] (setting [8]) it was 11% (inactive); in experiment [3] (at 50.0 µM), 10.1% (inactive); in experiment [4] (setting [7]), -4% (inactive); in experiment [4] (setting [8]) it was -27% (inactive); in experiment [4] (at 50.0 µM), 15.3% (inactive). Besides, the growth inhibition in experiment [5] (setting [7]) is -3% (inactive); in experiment [5] (setting [8]), 9% (inactive); in experiment [5] (at 50.0 µM), 82.2% (active); in experiment [6] (setting [7]), -2% (inactive); in experiment [6] (setting [8]) it was -29% (inactive); in experiment [6] (at 50.0 µM) it was 28.9% (inactive).

As to `c1cc2c3c(c1)c1cc4c(cc1c[n+]3CC2)OCO4`, the growth inhibition in experiment [1] (setting [7]) was 14% (inactive); in experiment [1] (setting [8]) it was 38% (inactive); in experiment [1] (at 50.0 µM), 89.9% (active); in experiment [2] (setting [7]) it was 23% (inactive); in experiment [2] (setting [8]), 36% (inactive); in experiment [2] (at 50.0 µM), 92.5% (active). Moreover, the growth inhibition was 25% (inactive) in experiment [3] (setting [7]); 41% (inactive) in experiment [3] (setting [8]); 92.1% (active) in experiment [3] (at 50.0 µM); 13% (inactive) in experiment [4] (setting [7]); 18% (inactive) in experiment [4] (setting [8]); 90.8% (active) in experiment [4] (at 50.0 µM). Further, the growth inhibition was 2% (inactive) in experiment [5] (setting [7]); 20% (inactive) in experiment [5] (setting [8]); 90.8% (active) in experiment [5] (at 50.0 µM); 25% (inactive) in experiment [6] (setting [7]); 51% (inactive) in experiment [6] (setting [8]); 90.9% (active) in experiment [6] (at 50.0 µM).

As for `CCSC(=NC)Nc1ccc(Oc2ccc(Cl)cc2)cc1`, the growth inhibition in experiment [1] (setting [7]) is 38% (inactive); in experiment [1] (setting [8]) it was 90% (active); in experiment [1] (at 50.0 µM), 81.9% (active); in experiment [2] (setting [7]), 39% (inactive); in experiment [2] (setting [8]), 83% (active); in experiment [2] (at 50.0 µM), 67.8% (inactive). Besides, the growth inhibition in experiment [3] (setting [7]) is 40% (inactive); in experiment [3] (setting [8]), 99% (active); in experiment [3] (at 50.0 µM), 92.4% (active); in experiment [4] (setting [7]) it was 33% (inactive); in experiment [4] (setting [8]) it was 75% (active); in experiment [4] (at 50.0 µM), 71.1% (active). Further, the growth inhibition in experiment [5] (setting [7]) is 46% (inactive); in experiment [5] (setting [8]), 72% (active); in experiment [5] (at 50.0 µM), 88.2% (active); in experiment [6] (setting [7]) it was 46% (inactive); in experiment [6] (setting [8]), 97% (active); in experiment [6] (at 50.0 µM), 81.6% (active).

In the case of `CC(=O)/C(=C\c1ccc(Cl)c(Cl)c1)C(=O)CCN(C)C`, the growth inhibition is 13% (inactive) and 6% (inactive) in experiment [1] (setting [7]); 42% (inactive) and 30% (inactive) in experiment [1] (setting [8]); 49.2% (inactive) and 56% (inactive) in experiment [1] (at 50.0 µM); 13% (inactive) and -8% (inactive) in experiment [2] (setting [7]); 43% (inactive) and 26% (inactive) in experiment [2] (setting [8]); 78.2% (active) and 42.8% (inactive) in experiment [2] (at 50.0 µM). For the same compound, the growth inhibition is 22% (inactive) and 9% (inactive) in experiment [3] (setting [7]); 45% (inactive) and 50% (inactive) in experiment [3] (setting [8]); 58.6% (inactive) and 63.7% (inactive) in experiment [3] (at 50.0 µM); 19% (inactive) and 16% (inactive) in experiment [4] (setting [7]); 17% (inactive) and 21% (inactive) in experiment [4] (setting [8]); 18.8% (inactive) and 41.1% (inactive) in experiment [4] (at 50.0 µM). For the same compound, the growth inhibition was 5% (inactive) and 18% (inactive) in experiment [5] (setting [7]); 41% (inactive) and 42% (inactive) in experiment [5] (setting [8]); 58% (inactive) and 58.1% (inactive) in experiment [5] (at 50.0 µM); 20% (inactive) and 8% (inactive) in experiment [6] (setting [7]); 50% (inactive) and 49% (inactive) in experiment [6] (setting [8]); 74.2% (active) and 72.2% (active) in experiment [6] (at 50.0 µM).

Turning to `CSCCC(NS(=O)(=O)Cc1ccccc1)C(=O)NNc1ccccc1` (centres undefined), the growth inhibition in experiment [1] (setting [7]) was -4% (inactive) and 18% (inactive); in experiment [1] (setting [8]), 44% (inactive) and 71% (active); in experiment [1] (at 50.0 µM) it was 72% (active) and 51.2% (inactive); in experiment [2] (setting [7]) it was 0% (inactive) and 2% (inactive); in experiment [2] (setting [8]), 30% (inactive) and 34% (inactive); in experiment [2] (at 50.0 µM) it was 30.7% (inactive) and 41.2% (inactive). For the same compound, the growth inhibition was -12% (inactive) and 10% (inactive) in experiment [3] (setting [7]); 65% (inactive) and 58% (inactive) in experiment [3] (setting [8]); 55.9% (inactive) and 63.3% (inactive) in experiment [3] (at 50.0 µM); 14% (inactive) and 5% (inactive) in experiment [4] (setting [7]); 44% (inactive) and 60% (inactive) in experiment [4] (setting [8]); 56.4% (inactive) and 40.1% (inactive) in experiment [4] (at 50.0 µM). Moreover, the growth inhibition in experiment [5] (setting [7]) is 2% (inactive) and 16% (inactive); in experiment [5] (setting [8]), 42% (inactive) and 93% (active); in experiment [5] (at 50.0 µM), 46.6% (inactive) and 73.8% (active); in experiment [6] (setting [7]), 33% (inactive) and 18% (inactive); in experiment [6] (setting [8]) it was 79% (active) and 65% (inactive); in experiment [6] (at 50.0 µM), 76.9% (active) and 76.8% (active).

As for `CC(=O)Nc1cc(C)ccc1C`, the growth inhibition was 1% (inactive) in experiment [1] (setting [7]); -3% (inactive) in experiment [1] (setting [8]); -36.6% (inactive) and -46.2% (inactive) in experiment [1] (at 50.0 µM); -2% (inactive) in experiment [2] (setting [7]); 0% (inactive) in experiment [2] (setting [8]); 15.4% (inactive) and -28.3% (inactive) in experiment [2] (at 50.0 µM). In addition, the growth inhibition in experiment [3] (setting [7]) is 0% (inactive); in experiment [3] (setting [8]), -3% (inactive); in experiment [3] (at 50.0 µM), -1.25% (inactive) and -9.15% (inactive); in experiment [4] (setting [7]), -3% (inactive); in experiment [4] (setting [8]), 4% (inactive); in experiment [4] (at 50.0 µM), 51.8% (inactive) and 34.4% (inactive). Besides, the growth inhibition is 0% (inactive) in experiment [5] (setting [7]); -3% (inactive) in experiment [5] (setting [8]); 42.2% (inactive) and -9.35% (inactive) in experiment [5] (at 50.0 µM); 3% (inactive) in experiment [6] (setting [7]); -4% (inactive) in experiment [6] (setting [8]); -36.9% (inactive) and -2% (inactive) in experiment [6] (at 50.0 µM).
